Experimental findings from paper PMC5540273 (PLoS ONE, 2017) are described below.

In general, Kd refers to the free concentration of one partner at which half of the binding sites on the other are occupied at equilibrium, for simple one-to-one binding.
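Note: kd values determined as follow-up on hits from a single-replicate KINOMEscan panel screen.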

In the first experiment the test system is PIK3CB.
Compound `COc1ccc(COc2cc(-n3cnc4ccccc43)sc2C(N)=O)cc1` [GSK1024304] showed a Kd of more than 10000 nM. Still for that read-out and setting: the same measure for `COc1ccc(S(=O)(=O)NC2CCN(c3cc(C)nc(Nc4cccc(C#N)c4)n3)CC2)cc1.O=C(O)C(F)(F)F` [GSK1653539]: more than 10000 nM; for `Cc1cn2c(=O)cc(N3CCOCC3)nc2n1Cc1cccc(Cl)c1Cl` [GSK2334006]: 2.4 nM. Still for that read-out and setting: the same measure for `O=c1cc(N2CCOCC2)nc2n(Cc3cccc(Cl)c3Cl)c(C3CC3)nn12` [GSK2358994]: 0.94 nM; for `Cc1c(Cn2c(C)nn3c(=O)cc(N4CCOC(C)C4)nc23)cccc1C(F)(F)F` (stereo not drawn) [GSK2344444]: 0.67 nM. On the same count and under the same terms, the same measure for `O=c1cc(N2CCOCC2)nc2n(Cc3cccc(C(F)(F)F)c3)ccn12` [GSK2297543]: 140 nM; for `Cc1cccc(Cn2ccn3c(=O)cc(N4CCOCC4)nc23)c1` [GSK2297542]: 23 nM; for `N#Cc1c(N2CCOCC2)sc(-c2ccn[nH]2)c1-c1ccc(Cl)cc1`: 750 nM. Compound `O=c1cc(N2CCOCC2)nc2n(Cc3cccc4ccccc34)ccn12` [GSK2333389] displayed a Kd of 2.9 nM. The compound `O=c1cc(N2CCOCC2)nc2n(Cc3cccc(F)c3)ccn12` [GSK2297430] registered a Kd of 55 nM.

`[2H]C([2H])(c1cccc(C(F)(F)F)c1C)n1ccn2c(=O)nc(N3CCOCC3)cc12` [GSK2336394]: the Kd amounted to 51 nM.

The test system of the next experiment is PIK3CD.
Compound `Cc1cn2c(=O)cc(N3CCOCC3)nc2n1Cc1cccc(Cl)c1Cl` [GSK2334006] returned a Kd of 120 nM. Consider `O=c1cc(N2CCOCC2)nc2n(Cc3cccc(Cl)c3Cl)c(C3CC3)nn12` [GSK2358994], for which binding was put at a Kd of 820 nM. The same measure, in the same setting: the same measure for `Cc1c(Cn2c(C)nn3c(=O)cc(N4CCOC(C)C4)nc23)cccc1C(F)(F)F` (stereo not drawn) [GSK2344444]: 80 nM; for `O=c1cc(N2CCOCC2)nc2n(Cc3cccc4ccccc34)ccn12` [GSK2333389]: 150 nM.
